Experimental data published in PubChem BioAssay.
Results filed as inconclusive are left out. Active and inactive are the calls of the source.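 How the source made its calls, unless noted: active means normalized viability below 100% at a tested concentration; inactive means the rest.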

Columns and labels:
[1] = growth inhibition of DIPG glioma cells, dose response, cell-based, SU-DIPG-XIII, MIPE5.0, CellTiter-Glo, qHTS (AID 1347064; cut-off not given, nearly all actives have AC50 up to about 23 µM); details: SU-DIPG-XIII viability, CellTiter-Glo ATP luminescence
[2] = SU-DIPG-VI glioma cell viability, MIPE4.0 library, CellTiter-Glo luminescence, qHTS (AID 1347066; cut-off not given, nearly all actives have AC50 up to about 30 µM;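 further: cells exposed to compound for 48 hours before readout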); details: CellTiter-Glo ATP luminescence
[3] = JHH-DIPG-1 glioma cell viability, MIPE5.0 library, CellTiter-Glo luminescence, qHTS (AID 1347067; cut-off not given, nearly all actives have AC50 up to about 26 µM;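 further: cells exposed to compound for 48 hours before readout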); details: JHH-DIPG-1 glioma viability, CellTiter-Glo ATP luminescence
[4] = SU-DIPG-XXV glioma cell viability, MIPE5.0 library, qHTS (AID 1347068; cut-off not given, nearly all actives have IC50 up to about 30 µM)
[5] = sensitizers of A549 cells to miR-34 induction, primary screen, imaging, A549 dox-inducible miR-34, nuclei and caspase counts (AID 1347080;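 active means compounds whose cell count with miR-34 switched on is under 0.7 times the count with it off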); details: A549 miR-34 inducible, Hoechst nuclei count, 48 h
[6] = survival rescue of mitochondrial mutant cells in low glucose, primary screen, MELAS cybrids, Rieske KO mouse fibroblasts, CellTiter-Glo (AID 1508586;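 active means mean z-score across replicates of 1.96 or higher in either the MELAS or the Rieske mutant cell line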;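 further: z relative to plate mean and SD of compound and empty wells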)
[7] = ovarian cancer cell viability with rucaparib, profiling panel, oncology-focused library, rucaparib conditional (AID 1508598); details: patient-derived ovarian cancer cells, CellTiter-Glo viability, 144 h, stronger effect = lower value

Cc1ccc2nc(NC(=O)CSc3nc4c(c(=O)n3-c3ccccc3)SCC4)sc2c1
1.26: fold change ([5]; measured here: relative caspase fold change +Dox/-Dox)
7340: cell count ([5]; measured here: total cells without miR-34 induction)
-0.109: z-score ([6]; Rieske KO mouse fibroblast survival, CellTiter-Glo 72 h)
active: viability ([7]; at 0.00488 µM, OCI-P5x cells, without rucaparib) 95.3% | viability ([7]; at 0.0195 µM, OCI-P5x cells, without rucaparib) 99.2% | viability ([7]; at 0.0781 µM, OCI-P5x cells, without rucaparib) 99.7% | viability ([7]; at 0.313 µM, OCI-P5x cells, without rucaparib) 94.9% | viability ([7]; at 1.25 µM, OCI-P5x cells, with rucaparib 20 µM, 100% = cells with rucaparib alone) 97.6% | viability ([7]; at 1.25 µM, OCI-P5x cells, without rucaparib) 97.1% | viability ([7]; at 5 µM, OCI-P5x cells, with rucaparib 20 µM, 100% = cells with rucaparib alone) 76.9% | viability ([7]; at 5 µM, OCI-P5x cells, without rucaparib) 95.4%
inactive: outcome [1] | outcome [2] | outcome [3] | outcome [4] | fold change ([5]; stronger effect = lower value, cell number ratio, induced over uninduced) 1.08 | z-score ([6]; MELAS cybrid survival, CellTiter-Glo 48 h, stronger effect = higher value) -0.206 | viability ([7]; at 0.000305 µM, OCI-C5x cells, with rucaparib 10 µM, 100% = cells with rucaparib alone) 116% | viability ([7]; at 0.000305 µM, OCI-C5x cells, without rucaparib) 106% | viability ([7]; at 0.000305 µM, OCI-P5x cells, with rucaparib 20 µM, 100% = cells with rucaparib alone) 106% | viability ([7]; at 0.000305 µM, OCI-P5x cells, without rucaparib) 100% | viability ([7]; at 0.00122 µM, OCI-C5x cells, with rucaparib 10 µM, 100% = cells with rucaparib alone) 113% | viability ([7]; at 0.00122 µM, OCI-C5x cells, without rucaparib) 109% | viability ([7]; at 0.00122 µM, OCI-P5x cells, with rucaparib 20 µM, 100% = cells with rucaparib alone) 102% | viability ([7]; at 0.00122 µM, OCI-P5x cells, without rucaparib) 101% | viability ([7]; at 0.00488 µM, OCI-C5x cells, with rucaparib 10 µM, 100% = cells with rucaparib alone) 113% | viability ([7]; at 0.00488 µM, OCI-C5x cells, without rucaparib) 118% | viability ([7]; at 0.00488 µM, OCI-P5x cells, with rucaparib 20 µM, 100% = cells with rucaparib alone) 107% | viability ([7]; at 0.0195 µM, OCI-C5x cells, with rucaparib 10 µM, 100% = cells with rucaparib alone) 116% | viability ([7]; at 0.0195 µM, OCI-C5x cells, without rucaparib) 114% | viability ([7]; at 0.0195 µM, OCI-P5x cells, with rucaparib 20 µM, 100% = cells with rucaparib alone) 105% | viability ([7]; at 0.0781 µM, OCI-C5x cells, with rucaparib 10 µM, 100% = cells with rucaparib alone) 112% | viability ([7]; at 0.0781 µM, OCI-C5x cells, without rucaparib) 115% | viability ([7]; at 0.0781 µM, OCI-P5x cells, with rucaparib 20 µM, 100% = cells with rucaparib alone) 101% | viability ([7]; at 0.313 µM, OCI-C5x cells, with rucaparib 10 µM, 100% = cells with rucaparib alone) 112% | viability ([7]; at 0.313 µM, OCI-C5x cells, without rucaparib) 115% | viability ([7]; at 0.313 µM, OCI-P5x cells, with rucaparib 20 µM, 100% = cells with rucaparib alone) 106% | viability ([7]; at 1.25 µM, OCI-C5x cells, with rucaparib 10 µM, 100% = cells with rucaparib alone) 117% | viability ([7]; at 1.25 µM, OCI-C5x cells, without rucaparib) 114% | viability ([7]; at 5 µM, OCI-C5x cells, with rucaparib 10 µM, 100% = cells with rucaparib alone) 164% | viability ([7]; at 5 µM, OCI-C5x cells, without rucaparib) 162%
7960: cell count ([5]; measured here: total cells with miR-34 induction, stronger effect = lower value)

CN(Cc1ccccc1)C(=O)c1ccc(S(=O)(=O)Nc2ccccc2)cc1
inactive: outcome [1] | outcome [3] | outcome [4]
